HepG2 viability = qHTS for Inhibitors of TGF-b: Cytotox Counterscreen. actives 0.76% (n = 410,000). Potency, µM (titrated, usually from 46.1 µM), most hits filed as cytotoxic. AID 588856, 2011. HepG2 CAGA-GFP viability, ATP luminescence, 18 h
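CellTiter-Glo luminescence gave cytotoxicity after 18 hours at 37 degrees C. The cells were HepG2 CAGA-GFP in 1% FBS DMEM, stimulated with 500 pg/mL TGF-beta after compound addition. %Activity was normalised to no-cell wells (complete cell-killing) and DMSO (no toxicity), and curves were fitted and classified.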
TGFb SMAD3 inh = qHTS for Inhibitors of TGF-b. Potency, µM (top dose mostly 46.1 µM), hits mostly inhibitors. actives 1.2% (n = 410,000). HepG2 CAGA-GFP TGF-b/SMAD3 reporter, GFP fluorescence, 18 h; TGF-beta stimulated, 500 pg/mL final; further: nearly all actives have a fitted effect of over 65% in size
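HEPG2 CAGA-GFP reporter cells (1000/well, DMEM with 1% FBS) received compounds, then recombinant TGF-beta at 500 pg/mL final for 18 hours at 37 degrees C. Per-cell GFP summed per well was normalised to unstimulated and stimulated DMSO controls before curve fitting.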
Giardia killer = Small Molecules that selectively kill Giardia lamblia: qHTS; Giardia lamblia trophozoite viability; activity change, % at 7.66 µM, hits read low; actives 0.15% (n = 340,000); AID 540267, 2011; in the data active means activity change below about -80%; inconclusive means between about -30% and that limit;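 further: parasites exposed to compound for two days anaerobically before the ATP read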
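Media and compound were dispensed first, then trophozoites at 100 cells/well; plates sat 48 hrs at 37 deg C without oxygen before ATP luminescence reagent was added and read after 15-30 min at room temperature.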
IL1B secr inh = qHTS for Inhibitors of Inflammasome Signaling: IL-1-beta AlphaLISA Primary Screen; THP-1 LPS/ATP IL-1B secretion, AlphaLISA, 16 h; stronger effect = lower value; actives 4.7% (n = 360,000); activity change, % at 57.5 µM; in the data active means activity change below about -50%; inconclusive means mostly about -30% to -49%
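THP-1 cells pretreated 1 hr with compounds (up to 57.5 uM final), then stimulated with LPS (250 ng/mL final) plus ATP (1.25 mM final); secreted IL-1B measured by AlphaLISA after 16 hr, decreased signal indicating inhibition.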
HT1080-NT tox = qHTS for induction of synthetic lethality in tumor cells producing 2HG: qHTS for the HT-1080-NT fibrosarcoma cell line; HT-1080-NT fibrosarcoma viability, CellTiter-Glo ATP luminescence, 48 h; Potency, µM (series often up to 46.1 µM), most hits filed as cytotoxic; actives 1.6% (n = 360,000); AID 686970, 2013;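 further: NT is the 2HG producing partner of a matched IDH1 knockdown line; nearly all actives have a fitted effect of over 55% in size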
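HT-1080-NT; 750 cells/well; 5% FBS RPMI; 48 h compound, 37 degrees C; CellTiter-Glo luminescence; curve fitting and curve-class assignment.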
HT1080 IDH1KD tx = qHTS for induction of synthetic lethality in tumor cells producing 2HG: qHTS for the HT-1080-IDH1KD cell line; Potency, µM (titrated, usually from 46.1 µM), most hits filed as cytotoxic; actives 2% (n = 360,000); HT-1080 IDH1 knockdown viability, ATP luminescence, 48 h
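Knockdown cells (IDH1KD HT-1080) received compounds 2 h after plating at 750 cells/well and were kept 48 h at 37 °C in 5% FBS RPMI. A CellTiter-Glo luminescence read gave % activity for curve fitting.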
A number is an active result; - = inactive; ? = inconclusive; . = no result given; [ ] = remark or other dose. This is a sample that favours compounds with a hit; in the whole collection about 6.5% have one here. Unless noted, the call rests on the fitted dose curve; in most records, active means well fitted curve in the direction sought with a large enough effect; inconclusive means small, poorly fitted or top-dose-only effect, or another doubt; inactive means no such curve, though single readings can be large; an effect the other way counts as inactive or inconclusive.

SMILES | HepG2 viability | TGFb SMAD3 inh | Giardia killer | IL1B secr inh | HT1080-NT tox | HT1080 IDH1KD tx
O=C(c1ccccc1)N1N=C(C(F)(F)F)CC1(O)c1ccccc1O (configuration not stated) | 7.08µM | 8.91µM | - | - | - | -
COc1ccc(N2CCc3c(C)nc4c(OC)cc(OC)cc4c32)c(OC)c1 | - | - | - | -58 | ? | ?
O=c1[nH]c(SCc2ccccc2Cl)nc2c1CCC2 | - | - | - | - | - | -
O=c1oc2ccccc2c(Nc2ccc(O)cc2)c1[N+](=O)[O-] | - | - | - | - | - | -
C=C1C(=O)C2=CC1CCC(=O)C1(C)CCC(OC(C)=O)C(C)(C)C1CC2O (configuration not stated) | - | 2.8µM | - | -107 | - | 5.8µM
Cc1cccc(CCN=c2c([N+](=O)[O-])nn(-c3ccccc3)n2O)c1 | - | - | -91 | ? | - | -
CCOC(=O)c1c(NC(=O)C2=C(C)NC(=S)NC2c2ccc(F)cc2)sc(C)c1C (configuration not stated) | - | - | - | -87 | ? | -
CCc1nn2cc(C(=O)c3cc(Cl)ccc3O)cnc2c1-c1ccc(F)cc1 | - | ? | - | -77 | ? | ?
N#Cc1sc(NCc2cccc(Cl)c2)nc1Cl | - | ? | ? | - | 23.1µM | ?
CC(C)(C)OC[C@H](NC(=O)c1[nH]cnc1C(=O)Nc1ccccc1F)C(=O)OC(C)(C)C | 20µM | ? | . | - | ? | ?
COc1ccc(C(c2nnnn2C2CCCCC2)N2CCN(c3ccc(OC)cc3)CC2)cc1 (configuration not stated) | - | - | - | - | - | -
CC(C)OC(=O)CSc1nnc(-c2ccc(O)cc2)n1Cc1ccccc1 | - | - | - | - | - | -
CC1(C)Cc2c(cnn2-c2ccccc2)C(=O)/C1=N\NC(=O)c1ccccc1N | - | - | - | - | ? | -
COc1ccccc1N(Cc1ccccc1)S(=O)(=O)c1cccc(C(=O)N2CCCCC2)c1 | - | ? | - | -58 | ? | ?
CCCc1nn2c(=O)cc(COC(=O)c3ccc(NC(=O)c4cccs4)cc3)nc2s1 | - | 11µM | . | . | . | .
O=[N+]([O-])c1ccccc1/C=C\C=N\N1CCN(c2ccccc2)CC1 | - | - | ? | -53 | - | -
O=C(Nc1cccc(Cl)c1)C1CCCN(S(=O)(=O)c2ccc(F)cc2)C1 (configuration not stated) | - | ? | - | -51 | ? | ?
c1ccc(Nc2nc(N3CCNCC3)nc(N3CCOCC3)n2)cc1 | - | - | - | -63 | - | -
Cc1ccc(-c2nnc(Nc3ccccc3O)c3ccccc23)cc1 | - | ? | . | . | . | .
c1ccc(CC2CCN(C3=Nc4cccc5cccc3c45)CC2)cc1 | 13µM | ? | - | - | ? | 21µM
CCOC(=O)C1(Cc2ccccc2)CCCN(C(=O)c2cn[nH]c2)C1 (configuration not stated) | - | - | - | - | - | -
O=C(Nc1ccc(F)cc1)C1C(c2ccccc2)C1(Cl)Cl (configuration not stated) | - | 15.8µM | - | - | - | -
O=C(O)c1ccc(-n2ncc(Cl)c(Cl)c2=O)cc1 | - | - | . | -102 | 5.8µM | 18µM
Cc1ccc(NC(=O)CC2Nc3ccccc3NC2=O)cc1Cl (configuration not stated) | - | ? | - | - | 21µM | 21µM
Nc1nc(Nc2ccccc2)nc(NCc2ccccc2)c1[N+](=O)[O-] | - | - | - | -69 | ? | 16µM
SMILES | HepG2 viability | TGFb SMAD3 inh | Giardia killer | IL1B secr inh | HT1080-NT tox | HT1080 IDH1KD tx
NC(=O)c1c(NC(=O)CS(=O)(=O)c2ccc(Cl)cc2)sc2c1CCCCC2 | - | - | . | . | . | .
CN1CCN(S(=O)(=O)c2ccc(N(C)Cc3ccc(C(F)(F)F)cc3)c([N+](=O)[O-])c2)CC1 | - | - | - | -85 | ? | ?
OC[C@@H]1CN(Cc2ccc(-c3ccccc3)cc2)C[C@H](n2cnc3c(NCc4ccco4)ncnc32)O1 | - | ? | . | - | 21µM | 18µM
O=C(c1ccc(F)cc1)c1ccc(N2CCCC2)cc1 | - | ? | - | - | - | -
CCCCOc1ccccc1NC(=O)CC1Sc2ccccc2NC1=O (configuration not stated) | - | - | . | . | . | .
Cc1ccccc1Cn1c(=O)c2c(nc3n2CCCN3Cc2ccccc2)n(C)c1=O | - | - | - | - | - | -
O=C(c1ccc(C23CC4CC(CC(C4)C2)C3)o1)N1CCOCC1 | - | ? | - | - | - | ?
C[C@H]1CN([C@@H](C)CO)C(=O)CCCn2cc(nn2)CO[C@@H]1CN(C)C(=O)Nc1ccc2c(c1)OCCO2 | - | - | . | - | - | -
COc1cccc(C(=O)NC2CCCc3ccccc32)c1OC (configuration not stated) | - | - | ? | - | - | -
COc1cc(C(C)=O)ccc1Oc1ccc(S(=O)(=O)N2CCOCC2)cn1 | - | - | - | - | - | -
COc1ccc2c(C)cc(SCC(=O)Nc3nsc(-c4ccc(C(C)(C)C)cc4)n3)nc2c1 | - | - | . | . | . | .
O=C(NCc1ccccc1Cl)c1ccc(CSc2nc3ccncc3[nH]2)cc1 | - | - | - | -76 | - | -
O=C(NCC1CCCO1)c1nc2c(nnn2Cc2ccccc2Cl)c(=O)[nH]1 (configuration not stated) | - | - | - | - | - | -[9.24 µM]
O=C(O)/C=C\C(=O)Nc1ccccc1C#Cc1ccc(Br)cc1 | - | - | - | -98 | ? | ?
COc1ccc(C[C@H]2CN3C(=NC[C@@H]3Cc3ccc(O)cc3)N2CCNC(=O)c2ccc(C)c(Br)c2)cc1 | 16µM | ? | - | - | ? | ?
Cc1[nH]n(-c2ccc([N+](=O)[O-])cc2)c(=O)c1C=NCCN1CCN(C(=O)c2ccc(F)cc2)CC1 | - | - | - | - | - | -
CCOC(=O)C1=C(C)N=c2s/c(=C/c3ccccc3)c(=O)n2C1c1ccc(OC)c(OC)c1 (configuration not stated) | - | - | - | - | - | -
O=[N+]([O-])c1cc(O)c2ncccc2c1 | 4µM | 5µM | - | -95 | 1.8µM | 2.3µM
CCOC(=O)CNC(=O)c1nn(-c2ccc(OCC)cc2)c(=O)c2ccccc12 | - | ? | - | - | - | -
Cc1cccc(OCC(=O)NCCc2nc3ccccc3[nH]2)c1C | - | - | . | . | . | .
O=C(Nc1ccc(C(=O)N2CCOCC2)cc1)c1cccc(Br)c1 | - | - | - | - | - | -
c1ccc(-c2sc3ccccc3c2-c2ccc(OCCN3CCOCC3)cc2)cc1 | - | - | - | - | - | -

Screening results deposited in PubChem BioAssay by National Center for Advancing Translational Sciences (NCATS).
